# Article PMC11006913
# Positions count from the first letter of the chain named.
# What was measured:
# Assay in all cases: PBM; 200 nM protein, PBS
# Details in all cases: dsDNA, one strand shown
# PAX4 [1] = target: T1, PAX4 (Homo sapiens, UniProt O43316 9-242, R200K)
# T1 sequence: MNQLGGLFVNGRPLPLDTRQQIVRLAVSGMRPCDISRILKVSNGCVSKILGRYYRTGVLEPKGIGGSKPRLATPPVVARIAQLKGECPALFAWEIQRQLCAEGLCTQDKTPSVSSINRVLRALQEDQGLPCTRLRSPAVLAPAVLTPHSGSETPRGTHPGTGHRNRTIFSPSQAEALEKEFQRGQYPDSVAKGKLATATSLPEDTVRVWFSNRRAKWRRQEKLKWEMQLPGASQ
# PAX4 [2] = target: T2, PAX4 (Homo sapiens, UniProt O43316 9-242)
# T2 sequence: T1 sequence with K192R
# NKX2-6 [3] = target: T3, NKX2-6 (Homo sapiens, UniProt A6NCS4 118-204, R150C)
# T3 sequence: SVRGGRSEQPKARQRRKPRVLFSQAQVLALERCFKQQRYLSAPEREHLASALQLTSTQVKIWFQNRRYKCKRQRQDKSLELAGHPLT
# PAX4 [4] = target: T4, PAX4 (Homo sapiens, UniProt O43316 9-242, R200Q)
# T4 sequence: T1 sequence with K192Q
# PAX4 [5] = target: T5, PAX4 (Homo sapiens, UniProt O43316 9-242, F177V)
# T5 sequence: T1 sequence with F169V, K192R
# PAX4 [6] = target: T6, PAX4 (Homo sapiens, UniProt O43316 9-242, F177Y)
# T6 sequence: T1 sequence with F169Y, K192R
# PAX4 [7] = target: T7, PAX4 (Homo sapiens, UniProt O43316 9-242, R227W)
# T7 sequence: T1 sequence with K192R, R219W
# PITX2 = PITX2 (Homo sapiens, UniProt Q99697 72-157)
# HOXA2 [8] = target: HOXA2 (Homo sapiens, UniProt O43364 129-215, R185T)
# Sequence of HOXA2 (Homo sapiens, UniProt O43364 129-215, R185T) (O43364 129-215 R185T): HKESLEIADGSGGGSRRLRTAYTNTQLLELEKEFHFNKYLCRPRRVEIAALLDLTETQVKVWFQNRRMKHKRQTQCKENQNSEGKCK
# HOXA2 [9] = target: HOXA2 (Homo sapiens, UniProt O43364 129-215, R185K)
# Sequence of HOXA2 (Homo sapiens, UniProt O43364 129-215, R185K) (O43364 129-215 R185K): as the sequence (O43364 129-215 R185T) above, with T57K counted along it
# HOXA2 [10] = target: HOXA2 (Homo sapiens, UniProt O43364 129-215, Y150S)
# Sequence of HOXA2 (Homo sapiens, UniProt O43364 129-215, Y150S) (O43364 129-215 Y150S): as the sequence (O43364 129-215 R185T) above, with Y22S, T57R counted along it
# HOXA2 [11] = target: HOXA2 (Homo sapiens, UniProt O43364 129-215)
# Sequence of HOXA2 (Homo sapiens, UniProt O43364 129-215) (O43364 129-215): as the sequence (O43364 129-215 R185T) above, with T57R counted along it
# ALX3 [12] = target: ALX3 (Homo sapiens, UniProt O95076 139-225, N203Q)
# Sequence of ALX3 (Homo sapiens, UniProt O95076 139-225, N203Q) (O95076 139-225 N203Q): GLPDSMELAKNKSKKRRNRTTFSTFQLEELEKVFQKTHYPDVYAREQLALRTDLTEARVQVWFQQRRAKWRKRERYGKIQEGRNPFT
# NKX2-6 [13] = target: T8, NKX2-6 (Homo sapiens, UniProt A6NCS4 118-204)
# T8 sequence: T3 sequence with C33R
# ALX3 [14] = target: ALX3 (Homo sapiens, UniProt O95076 139-225)
# Sequence of ALX3 (Homo sapiens, UniProt O95076 139-225) (O95076 139-225): as the sequence (O95076 139-225 N203Q) above, with Q65N counted along it
# ALX3 [15] = target: ALX3 (Homo sapiens, UniProt O95076 139-225, L168Q)
# Sequence of ALX3 (Homo sapiens, UniProt O95076 139-225, L168Q) (O95076 139-225 L168Q): as the sequence (O95076 139-225 N203Q) above, with L30Q, Q65N counted along it
# NKX2-6 [16] = target: T9, NKX2-6 (Homo sapiens, UniProt A6NCS4 118-204, F151L)
# T9 sequence: T3 sequence with C33R, F34L
# ALX3 [17] = target: ALX3 (Homo sapiens, UniProt O95076 139-225, L168V)
# Sequence of ALX3 (Homo sapiens, UniProt O95076 139-225, L168V) (O95076 139-225 L168V): as the sequence (O95076 139-225 N203Q) above, with L30V, Q65N counted along it
# ALX3 [18] = target: ALX3 (Homo sapiens, UniProt O95076 139-225, N203S)
# Sequence of ALX3 (Homo sapiens, UniProt O95076 139-225, N203S) (O95076 139-225 N203S): as the sequence (O95076 139-225 N203Q) above, with Q65S counted along it
# HOXD13 [19] = target: HOXD13 (Homo sapiens, UniProt P35453 263-343, T313R)
# Sequence of HOXD13 (Homo sapiens, UniProt P35453 263-343, T313R) (P35453 263-343 T313R): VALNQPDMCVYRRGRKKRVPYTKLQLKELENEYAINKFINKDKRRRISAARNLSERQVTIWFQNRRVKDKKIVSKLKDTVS
# HOXD13 [20] = target: HOXD13 (Homo sapiens, UniProt P35453 263-343)
# Sequence of HOXD13 (Homo sapiens, UniProt P35453 263-343) (P35453 263-343): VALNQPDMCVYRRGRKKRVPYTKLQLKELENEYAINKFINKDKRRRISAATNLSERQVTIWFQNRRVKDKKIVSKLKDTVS
# HOXD13 [21] = target: HOXD13 (Homo sapiens, UniProt P35453 263-343, T313A)
# Sequence of HOXD13 (Homo sapiens, UniProt P35453 263-343, T313A) (P35453 263-343 T313A): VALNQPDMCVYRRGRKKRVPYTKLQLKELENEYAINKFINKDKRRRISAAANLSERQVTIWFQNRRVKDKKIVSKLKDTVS
sequence,measurement,setting,value
CCCCGGAG,binding signal,PAX4 [1],"9.33 upbm affinity estimate (log intensity, higher = more binding, comparable within an allelic series)"
same,binding signal,PAX4 [2],"9.37 upbm affinity estimate (log intensity, higher = more binding, comparable within an allelic series)"
same,binding signal,NKX2-6 [3],"9.25 upbm affinity estimate (log intensity, higher = more binding, comparable within an allelic series)"
same,binding signal,PAX4 [4],"9.35 upbm affinity estimate (log intensity, higher = more binding, comparable within an allelic series)"
same,binding signal,PAX4 [5],"9.22 upbm affinity estimate (log intensity, higher = more binding, comparable within an allelic series)"
same,binding signal,PAX4 [6],"9.27 upbm affinity estimate (log intensity, higher = more binding, comparable within an allelic series)"
same,binding signal,PAX4 [7],"9.32 upbm affinity estimate (log intensity, higher = more binding, comparable within an allelic series)"
GCGCCACC,binding signal,PAX4 [1],"9.38 upbm affinity estimate (log intensity, higher = more binding, comparable within an allelic series)"
same,binding signal,PAX4 [2],"9.4 upbm affinity estimate (log intensity, higher = more binding, comparable within an allelic series)"
same,binding signal,PAX4 [4],"9.4 upbm affinity estimate (log intensity, higher = more binding, comparable within an allelic series)"
same,binding signal,PITX2,"7.93 upbm affinity estimate (log intensity, higher = more binding, comparable within an allelic series)"
same,binding signal,PAX4 [5],"9.23 upbm affinity estimate (log intensity, higher = more binding, comparable within an allelic series)"
same,binding signal,PAX4 [6],"9.26 upbm affinity estimate (log intensity, higher = more binding, comparable within an allelic series)"
same,binding signal,PAX4 [7],"9.32 upbm affinity estimate (log intensity, higher = more binding, comparable within an allelic series)"
TGAATTAA,binding signal,PAX4 [1],"11.8 upbm affinity estimate (log intensity, higher = more binding, comparable within an allelic series)"
same,binding signal,PAX4 [2],"12.3 upbm affinity estimate (log intensity, higher = more binding, comparable within an allelic series)"
same,binding signal,HOXA2 [8],"11.1 upbm affinity estimate (log intensity, higher = more binding, comparable within an allelic series)"
same,binding signal,PAX4 [4],"11.9 upbm affinity estimate (log intensity, higher = more binding, comparable within an allelic series)"
same,binding signal,PITX2,"11.2 upbm affinity estimate (log intensity, higher = more binding, comparable within an allelic series)"
same,binding signal,HOXA2 [9],"12.5 upbm affinity estimate (log intensity, higher = more binding, comparable within an allelic series)"
same,binding signal,PAX4 [5],"10.6 upbm affinity estimate (log intensity, higher = more binding, comparable within an allelic series)"
same,binding signal,PAX4 [6],"11.1 upbm affinity estimate (log intensity, higher = more binding, comparable within an allelic series)"
same,binding signal,HOXA2 [10],"10.8 upbm affinity estimate (log intensity, higher = more binding, comparable within an allelic series)"
same,binding signal,HOXA2 [11],"11.1 upbm affinity estimate (log intensity, higher = more binding, comparable within an allelic series)"
GCCTGTCC,binding signal,PAX4 [1],"9.34 upbm affinity estimate (log intensity, higher = more binding, comparable within an allelic series)"
same,binding signal,PAX4 [2],"9.22 upbm affinity estimate (log intensity, higher = more binding, comparable within an allelic series)"
same,binding signal,HOXA2 [8],"7.41 upbm affinity estimate (log intensity, higher = more binding, comparable within an allelic series)"
same,binding signal,ALX3 [12],"7.8 upbm affinity estimate (log intensity, higher = more binding, comparable within an allelic series)"
same,binding signal,NKX2-6 [13],"9.8 upbm affinity estimate (log intensity, higher = more binding, comparable within an allelic series)"
same,binding signal,PAX4 [4],"9.44 upbm affinity estimate (log intensity, higher = more binding, comparable within an allelic series)"
same,binding signal,HOXA2 [9],"10.4 upbm affinity estimate (log intensity, higher = more binding, comparable within an allelic series)"
same,binding signal,PAX4 [5],"9.3 upbm affinity estimate (log intensity, higher = more binding, comparable within an allelic series)"
same,binding signal,ALX3 [14],"7.73 upbm affinity estimate (log intensity, higher = more binding, comparable within an allelic series)"
same,binding signal,PAX4 [6],"9.34 upbm affinity estimate (log intensity, higher = more binding, comparable within an allelic series)"
same,binding signal,ALX3 [15],"7.77 upbm affinity estimate (log intensity, higher = more binding, comparable within an allelic series)"
same,binding signal,NKX2-6 [16],"9.38 upbm affinity estimate (log intensity, higher = more binding, comparable within an allelic series)"
same,binding signal,ALX3 [17],"7.73 upbm affinity estimate (log intensity, higher = more binding, comparable within an allelic series)"
same,binding signal,PAX4 [7],"9.36 upbm affinity estimate (log intensity, higher = more binding, comparable within an allelic series)"
same,binding signal,HOXA2 [10],"10.4 upbm affinity estimate (log intensity, higher = more binding, comparable within an allelic series)"
same,binding signal,ALX3 [18],"7.78 upbm affinity estimate (log intensity, higher = more binding, comparable within an allelic series)"
same,binding signal,HOXA2 [11],"7.48 upbm affinity estimate (log intensity, higher = more binding, comparable within an allelic series)"
CGGCTTTC,binding signal,PAX4 [1],"9.21 upbm affinity estimate (log intensity, higher = more binding, comparable within an allelic series)"
same,binding signal,PAX4 [2],"9.26 upbm affinity estimate (log intensity, higher = more binding, comparable within an allelic series)"
same,binding signal,HOXD13 [19],"9.51 upbm affinity estimate (log intensity, higher = more binding, comparable within an allelic series)"
same,binding signal,PAX4 [4],"9.27 upbm affinity estimate (log intensity, higher = more binding, comparable within an allelic series)"
same,binding signal,HOXD13 [20],"9.48 upbm affinity estimate (log intensity, higher = more binding, comparable within an allelic series)"
same,binding signal,PAX4 [5],"9.3 upbm affinity estimate (log intensity, higher = more binding, comparable within an allelic series)"
same,binding signal,PAX4 [6],"9.24 upbm affinity estimate (log intensity, higher = more binding, comparable within an allelic series)"
same,binding signal,HOXD13 [21],"9.54 upbm affinity estimate (log intensity, higher = more binding, comparable within an allelic series)"
same,binding signal,PAX4 [7],"9.29 upbm affinity estimate (log intensity, higher = more binding, comparable within an allelic series)"
CCGCCCCG,binding signal,PAX4 [1],"9.25 upbm affinity estimate (log intensity, higher = more binding, comparable within an allelic series)"
same,binding signal,PAX4 [2],"9.35 upbm affinity estimate (log intensity, higher = more binding, comparable within an allelic series)"
same,binding signal,NKX2-6 [3],"9.69 upbm affinity estimate (log intensity, higher = more binding, comparable within an allelic series)"
same,binding signal,PAX4 [4],"9.16 upbm affinity estimate (log intensity, higher = more binding, comparable within an allelic series)"
same,binding signal,PAX4 [5],"9.13 upbm affinity estimate (log intensity, higher = more binding, comparable within an allelic series)"
same,binding signal,PAX4 [6],"9.21 upbm affinity estimate (log intensity, higher = more binding, comparable within an allelic series)"
same,binding signal,PAX4 [7],"9.44 upbm affinity estimate (log intensity, higher = more binding, comparable within an allelic series)"
GCCCAGCC,binding signal,PAX4 [1],"9.23 upbm affinity estimate (log intensity, higher = more binding, comparable within an allelic series)"
same,binding signal,PAX4 [2],"9.33 upbm affinity estimate (log intensity, higher = more binding, comparable within an allelic series)"
same,binding signal,PAX4 [4],"9.24 upbm affinity estimate (log intensity, higher = more binding, comparable within an allelic series)"
same,binding signal,PITX2,"7.91 upbm affinity estimate (log intensity, higher = more binding, comparable within an allelic series)"
same,binding signal,PAX4 [5],"9.15 upbm affinity estimate (log intensity, higher = more binding, comparable within an allelic series)"
same,binding signal,PAX4 [6],"9.11 upbm affinity estimate (log intensity, higher = more binding, comparable within an allelic series)"
same,binding signal,PAX4 [7],"9.23 upbm affinity estimate (log intensity, higher = more binding, comparable within an allelic series)"
ATTAGGGA,binding signal,PAX4 [1],"11.1 upbm affinity estimate (log intensity, higher = more binding, comparable within an allelic series)"
same,binding signal,PAX4 [2],"11.5 upbm affinity estimate (log intensity, higher = more binding, comparable within an allelic series)"
same,binding signal,PAX4 [4],"11.2 upbm affinity estimate (log intensity, higher = more binding, comparable within an allelic series)"
same,binding signal,PAX4 [5],"10.1 upbm affinity estimate (log intensity, higher = more binding, comparable within an allelic series)"
same,binding signal,PAX4 [6],"10.3 upbm affinity estimate (log intensity, higher = more binding, comparable within an allelic series)"
same,binding signal,PAX4 [7],"10.4 upbm affinity estimate (log intensity, higher = more binding, comparable within an allelic series)"
